# Only some compounds are listed: those with a hit (about 0.83% of all), similar ones and a draw of the others.
# Menin-MLL TR inh: inhibitors of human menin-MLL interaction, mutant MLL peptide. Menin + Texas Red MLL mutant peptide, fluorescence polarization. Potency, µM (series often up to 61.6 µM), without a hit: top-dose FP activity change, negative = inhibition, actives largely listed as inhibitors. hit rate 0.23% among 270,000. AID 1768; active = well fitted inhibition curve with a large enough effect in the polarisation, with a control signal flat, not every such curve was filed as active; inconclusive = small, poorly fitted or top-dose-only effect, or effect the other way, or a change in a side signal; inactive = no such curve, though single readings can be large or run the other way; the % refers to the polarisation; note: potency is the fitted concentration of half-maximal effect; % of control where 0% means no effect
# Menin-MLL FL inh: displaces fluorescein MLL peptide from human menin | Fluorescence polarization, fluorescein-MLL peptide displacement from menin | 290,000 tested, under 10 active | FP activity change, % at 61.4 µM; active = well fitted curve in the direction sought with a large enough effect in the polarisation, not every such curve was filed as active; inconclusive = small, poorly fitted or top-dose-only effect, or effect the other way, or a change in a side signal; inactive = no such curve, though single readings can be large or run the other way; the % refers to the polarisation; note: % of control where 0% means no effect
# CtBP-E1A inh: CtBP/E1A binding inhibition. AlphaScreen GST-E1A/His-CtBP binding, 1536-well; stronger effect = lower value. activity change, % (test concentration not listed). hit rate 0.49% among 340,000. AID 651724; note: % is set by controls: 0 for no effect and ±100 for the full control effect
#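 Steps: dispense buffer (Tris pH 8.0, NaCl 300 mM, TCEP 1 mM, BSA, Tween 20); add 5X protein mix (GST-E1A, His-CtBP, 125 nM each); pin 23 nL compound; 2 h at 37 °C, dark; add 5X beads (50 ug/mL); 1 h; read.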
# MLL CXXC-DNA inh: MLL CXXC-DNA interaction inhibition | AID 2662 | hit rate 0.037% among 290,000 | MLL-CXXC / FITC-HOXA9 DNA fluorescence polarization | Potency, µM (top dose mostly 115 µM), inactives show at the highest dose activity change, negative = inhibition, usual class: inhibitors | Q03164; active = well fitted inhibition curve with a large enough effect in the polarisation, with a control signal flat, not every such curve was filed as active; inconclusive = small, poorly fitted or top-dose-only effect, or effect the other way, or a change in a side signal; inactive = no such curve, though single readings can be large or run the other way; the % refers to the polarisation; note: potency is the fitted concentration of half-maximal effect
#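 Steps: dispense CXXC domain solution (7 uM) → pin compounds or unlabeled HOX-A9 DNA control → 5 min ambient → add FLSN-HOX-A9 solution (50 nM) → spin → 30 min ambient → fluorescence polarization. Tris pH 7.5/NaCl/DTT/BSA buffer.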
# Six1-Eya2 inh: inhibitors of human Six1/Eya2 interaction; AlphaScreen GST-Six1/His-Eya2 binding, biochemical; stronger effect = lower value; activity change, % (test concentration not listed); hit rate 0.56% among 360,000; Q15475+O00167; AID 651725; note: % is set by controls: 0 for no effect and ±100 for the full control effect
#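 GST-Six1 + His-Eya2 (5X stock: 250/500 nM); Tris pH 8.0, 300 mM NaCl, 0.05% BSA, 0.02% Tween 20; GSH donor/Ni acceptor beads; 1 h 37 °C dark; AlphaScreen readout.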
# GLS inh: glutaminase GLS (human) inhibition; GLS enzymatic activity, qHTS titration; hit rate 0.21% among 410,000; O94925; AID 624170; Potency, µM (titrated, usually from 45.5 µM), for inactives: top-dose activity change, negative = inhibition, usual class: inhibitors; active = well fitted inhibition curve with a large enough effect; inconclusive = small, poorly fitted or top-dose-only effect, or another doubt; inactive = no such curve, though single readings can be large or run the other way; note: potency is the fitted concentration of half-maximal effect; % is set by controls: 0 for no effect and ±100 for the full control effect
#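 Glutamate formation by hKGA was monitored fluorometrically using coupled glutamate oxidase, HRP and Amplex Red. Substrate was added as 1 mM L-glutamine solution; incubation was 30 min at RT after an initial read.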
# * hit, by the source's call; ? = inconclusive; / = not tested or not shown; ! = not active in a repeat; [ ] = remark or other dose. Cut-off read from the data, not from the text of the source, unless noted: active = activity change below about -65%; inconclusive = mostly about -30% to -63%; inactive = weaker than that.
SMILES,Menin-MLL TR inh,Menin-MLL FL inh,CtBP-E1A inh,MLL CXXC-DNA inh,Six1-Eya2 inh,GLS inh
CCN1CCN(C(=O)c2ccc3c(=O)n(Cc4ccccc4OC)c(=S)[nH]c3c2)CC1,-1.3%,1.7,-4.3,-2.0%,-1.9,11.2µM*
C[C@H](NC(=O)c1ccco1)C(=O)Nc1nc(-c2ccccn2)cs1,/,/,-89.3*,/,-88.8*,-0.6%
Cc1ccccc1Cn1c(=O)c2c(nc3n2CCN3Cc2ccco2)n(C)c1=O,/,/,-12.3,/,-8.5,7.94µM*
Cc1c(NC(=O)c2cc(-c3ccc(Cl)c(Cl)c3)on2)c(=O)n(-c2ccccc2)n1C,-3.6%,14.5,-4.6,7.5%,3.0,15.8µM*!
C=C(C)C(=O)Nc1cccc(C2=NOC3(C2)C[C@@H](C(N)=O)N(C(=O)CC(c2ccccc2)c2ccccc2)C3)c1 (some centres undefined),/,-1.1,-0.2,-4.6%,?,11.2µM*
CCOc1ccc(/C=N/NC(=O)c2[nH]ncc2Br)c(O)c1,?,3.4,-91.8*,-6.0%,-82.9*,0.0%
O=C(CN1CCOCC1)N/N=C/c1cccc2ccccc12,-6.3%,0.6,1.0,-8.6%,1.1,-0.3%
COc1ccc(-c2ccccc2C2NC(C(=O)O)CCC2C)cc1 (centres undefined),2.7%[11.7 µM],-2.3[11.7 µM],/,/,/,/
Cn1cccc1CNC(=O)Nc1ccccc1,2.7%,0.2,-15.4,20.9%,-6.8,2.8%
Cc1ccc(NC(=O)NCc2cccn2C)cc1C,9.7%,7.0,-11.0,21.2%,-0.7,7.08µM*
COc1cccc(Cn2c(=O)cnc3cnc(Oc4cccc(Cl)c4)nc32)c1,12.5%,2.2,/,/,/,/
O=C(c1cccc(Cl)c1)c1nn(-c2ccccc2)c(=O)cc1C(F)(F)F,18.2%,2.2,-72.7*,38.9%,?,-6.9%
COc1ccc(/C=N\NC(=O)CNC(=O)C(c2ccccc2)c2ccccc2)cc1[N+](=O)[O-],13.7%,4.1,-7.9,10.9%,-9.3,0.0%
COc1cc2c(cc1OC)[C@@H](Cc1cc(OC)c(OC)c(OC)c1)[N@+](C)(CCCOC(=O)CC/C=C/CCC(=O)OCCC[N@+]1(C)CCc3cc(OC)c(OC)cc3[C@H]1Cc1cc(OC)c(OC)c(OC)c1)CC2,/,/,/,/,/,12.2%
O=C(N/N=C\c1c(O)ccc2ccccc12)c1ccc(Cn2cccn2)o1,-14.8%,?,-73.0*,-0.8%,-85.6*,6.6%
Oc1c(CN2CCN(c3ccccc3)CC2)cc(Br)c2cccnc12,?,-0.1,-25.6,10.9%,-18.6,8.1%
CCOc1ccc(Br)cc1CNc1ccc2c(c1)OCCO2,?,2.4,?,-2.0%,-77.0*,-21.6%
O=C(NC(c1ccc(F)cc1)c1ccc2ccccc2n1)C1CCN(Cc2ccc3ccccc3n2)CC1 (centres undefined),/,/,?,/,0.0,?
NC(c1csc(Nc2ccccn2)n1)c1ccccc1Cl (centres undefined),/,/,-90.5*,/,-78.6*,7.1%
CN(N=Cc1ccccc1)C(=S)Nc1ccccc1,/,/,0.4,/,-1.4,15.8µM*
COc1ccc(-n2nc([N+](=O)[O-])c(=NCCc3ccc(C)cc3)n2O)cc1,2.4%,-5.0,-28.2,0.1%,-27.3,-0.3%
Cc1[nH]c(/C=C2/C(=O)Nc3ccc(S(=O)(=O)Cc4c(Cl)cccc4Cl)cc32)c(C)c1C(=O)N1CCCC1CN1CCCC1 (centres undefined),-0.2%,?,/,/,/,/
N#Cc1ccc(C(=O)Nc2ccc3ccccc3c2)cc1,?,-3.0,2.9,6.3%,7.8,2.4%
COc1cc(N/N=C/c2ccc(N(C)C)cc2)ncn1,?,0.8,/,-5.5%,-19.0,8.7%
O=C(Nc1ccc2nc3n(c(=O)c2c1)CCCC3)c1cncc(Br)c1,/,/,-65.3*,/,?,7.2%
SMILES,Menin-MLL TR inh,Menin-MLL FL inh,CtBP-E1A inh,MLL CXXC-DNA inh,Six1-Eya2 inh,GLS inh
COC(=O)c1ccc(NC(=O)CC2C(=O)N(c3ccccc3)C(=O)N2C2CCCC2)cc1 (centres undefined),/,/,/,/,/,-3.6%
COc1c(O)c(O)c2cc(OC)c3c(OC)cc(=O)c4c5c(=O)c(OC)c(C(C)=O)c6c5c(c1CC=6C)c2c34,?,0.3,/,/,/,/
CC1=C(CCC(=O)O)c2cc3nc(cc4[nH]c(cc5[nH]c(cc1n2)c(C)c5C(C)O)c(C)c4C(C)O)C(C)=C3CCC(=O)O (centres undefined),?,-21.6,/,/,/,/
CCC(=O)NC(c1ccc(OC)cc1)c1cc(Cl)c2cccnc2c1O (centres undefined),-0.4%,0.2,?,11.5%,?,-0.1%
NCCCC[C@H](N)C(=O)N[C@@H](CCCN=C(N)N)C(=O)N1CCC[C@H]1C(=O)N1CCC[C@H]1C(=O)NCC(=O)N[C@@H](Cc1ccccc1)C(=O)N[C@@H](CO)C(=O)N1CCC[C@H]1C(=O)N[C@@H](Cc1ccccc1)C(=O)O,10.1%,0.9,/,/,/,/
CN(C)S(=O)(=O)c1cccc(-n2sc3ccccc3c2=O)c1,6.5%,1.4,-12.6,-22.9%,-6.2,?
COC(=O)c1cc2c(-c3ccccc3)c(C)c3ccccn3c-2c1C(=O)OC,35.5µM*,?,?,-1.2%,-68.6*,-1.4%
C(=N\Nc1nc(-c2ccccc2)cs1)/c1cccnc1,41.9%,-0.4,-12.1,15.7%,-14.0,-6.3%
COc1cccc(/C=N/NC(=O)c2[nH]c(C)c(C(=O)N/N=C/c3cccc(OC)c3)c2C)c1,-10.0%,3.7,?,15.0%,-68.4*,-10.1%
Cc1ccc(C(=O)N/N=C/c2ccc(-c3ccccc3[N+](=O)[O-])o2)cn1,?,?,?,1.4%,-69.0*,13.5%
Cc1c(CC(=O)N[C@@H](C)C(=O)O)c(=O)oc2cc3occ(-c4ccccc4)c3cc12,-5.7%,-0.2,/,-24.7%,-69.3*,14.5%
COc1cccc(Nc2nc(C(N)CO)cs2)n1 (centres undefined),/,/,-75.7*,/,?,20.3%
CN(C)c1ccc(O)c2c1CC1CC3C(N(C)C)C(=O)C(C(N)=O)=C(O)[C@@]3(O)C(=O)C1=C2O (some centres undefined),/,/,-15.8,/,-10.5,56.2%
C=C1/C(=C\C=C2/CCC[C@@]3(C)[C@@H]([C@H](C)OCCC(C)(C)O)CC[C@@H]23)C[C@@H](O)C[C@@H]1O,/,/,/,/,/,-0.9%
CCOC(=O)N1CCN(Cc2cc(Cl)c3cccnc3c2O)CC1,?,1.5,-90.9*,-21.3%,-77.6*,8.2%
O=C1c2ccccc2C(=O)C1(c1ccccc1)N1CCN(c2cccc(Cl)c2)CC1,/,/,/,/,/,-6.3%
CC(C)CC(N)c1csc(Nc2ncccn2)n1 (centres undefined),/,/,-70.9*,/,?,9.8%
CCCOc1ccc(/C=N/Nc2cc(N3CCOCC3)ncn2)c(O)c1,?,-2.3,/,11.1%,-18.1,6.4%
COc1cc(-c2cc(=O)c3c(O)c(OC)c(OC)c(O)c3o2)ccc1O,?,0.2,-19.8,21.0%,?,2.82µM*
COC(=O)c1c(C)cc(O)c(C=O)c1O,/,/,0.6,/,5.4,-3.7%
COc1ccccc1CN1C(=O)c2ccncc2C1=O,?,0.9,3.8,-5.7%,0.3,-4.8%
NC(=O)c1ccc(Nc2nc(C(N)COCc3ccccc3)cs2)cc1 (centres undefined),/,/,-23.3,/,-24.1,6.3%

# Compound activity deposited in PubChem by National Center for Advancing Translational Sciences (NCATS).
